Laboratory results: PubChem BioAssay
Activity calls are given as the source filed them.

Tests used:
[1] = small molecules captured by biotinylated probe aFSTL3 – biochemical, small-molecule microarray, fluorescence 635/667, stem cell growth factor project, primary screen (AID 1064); details: higher = more signal;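 also: measures binding of the biotinylated anti-FSTL3 antibody to printed compounds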
[2] = binders from COS7 lysate, DM2A8 probe, primary screen, torsin A project, cell lysate, small-molecule microarray, fluorescence 635/667 (AID 1065); details: higher = more signal, COS7 lysate expressing mutant human TOR1A
[3] = small molecules captured by biotinylated probe aFGF2 – biochemical, small-molecule microarray, fluorescence 635/667, stem cell growth factor project, primary screen (AID 1067); details: higher = more signal;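 also: measures binding of biotinylated aFGF2 protein to printed compounds on slides; z-score merges feature fluorescence and signal-to-noise across triplicate slides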
[4] = small molecules captured by biotinylated probe aFGF10 – biochemical, small-molecule microarray, fluorescence 635/667, stem cell growth factor project, primary screen (AID 1071); details: higher = more signal;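 also: score merges 667 nm spot intensity and signal to noise from triplicate slides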
[5] = biological target: Neurogenic locus notch homolog protein 2 (Homo sapiens) (UniProt Q04721); test: small molecules binding Notch2 protein – biochemical, small-molecule microarray, 635 nm fluorescence, stem cell growth factors, primary screen (AID 1073); details: higher = more signal
Neurogenic locus notch homolog protein 2 (Homo sapiens), sequence (Q04721 whole entry, looked up, canonical isoform): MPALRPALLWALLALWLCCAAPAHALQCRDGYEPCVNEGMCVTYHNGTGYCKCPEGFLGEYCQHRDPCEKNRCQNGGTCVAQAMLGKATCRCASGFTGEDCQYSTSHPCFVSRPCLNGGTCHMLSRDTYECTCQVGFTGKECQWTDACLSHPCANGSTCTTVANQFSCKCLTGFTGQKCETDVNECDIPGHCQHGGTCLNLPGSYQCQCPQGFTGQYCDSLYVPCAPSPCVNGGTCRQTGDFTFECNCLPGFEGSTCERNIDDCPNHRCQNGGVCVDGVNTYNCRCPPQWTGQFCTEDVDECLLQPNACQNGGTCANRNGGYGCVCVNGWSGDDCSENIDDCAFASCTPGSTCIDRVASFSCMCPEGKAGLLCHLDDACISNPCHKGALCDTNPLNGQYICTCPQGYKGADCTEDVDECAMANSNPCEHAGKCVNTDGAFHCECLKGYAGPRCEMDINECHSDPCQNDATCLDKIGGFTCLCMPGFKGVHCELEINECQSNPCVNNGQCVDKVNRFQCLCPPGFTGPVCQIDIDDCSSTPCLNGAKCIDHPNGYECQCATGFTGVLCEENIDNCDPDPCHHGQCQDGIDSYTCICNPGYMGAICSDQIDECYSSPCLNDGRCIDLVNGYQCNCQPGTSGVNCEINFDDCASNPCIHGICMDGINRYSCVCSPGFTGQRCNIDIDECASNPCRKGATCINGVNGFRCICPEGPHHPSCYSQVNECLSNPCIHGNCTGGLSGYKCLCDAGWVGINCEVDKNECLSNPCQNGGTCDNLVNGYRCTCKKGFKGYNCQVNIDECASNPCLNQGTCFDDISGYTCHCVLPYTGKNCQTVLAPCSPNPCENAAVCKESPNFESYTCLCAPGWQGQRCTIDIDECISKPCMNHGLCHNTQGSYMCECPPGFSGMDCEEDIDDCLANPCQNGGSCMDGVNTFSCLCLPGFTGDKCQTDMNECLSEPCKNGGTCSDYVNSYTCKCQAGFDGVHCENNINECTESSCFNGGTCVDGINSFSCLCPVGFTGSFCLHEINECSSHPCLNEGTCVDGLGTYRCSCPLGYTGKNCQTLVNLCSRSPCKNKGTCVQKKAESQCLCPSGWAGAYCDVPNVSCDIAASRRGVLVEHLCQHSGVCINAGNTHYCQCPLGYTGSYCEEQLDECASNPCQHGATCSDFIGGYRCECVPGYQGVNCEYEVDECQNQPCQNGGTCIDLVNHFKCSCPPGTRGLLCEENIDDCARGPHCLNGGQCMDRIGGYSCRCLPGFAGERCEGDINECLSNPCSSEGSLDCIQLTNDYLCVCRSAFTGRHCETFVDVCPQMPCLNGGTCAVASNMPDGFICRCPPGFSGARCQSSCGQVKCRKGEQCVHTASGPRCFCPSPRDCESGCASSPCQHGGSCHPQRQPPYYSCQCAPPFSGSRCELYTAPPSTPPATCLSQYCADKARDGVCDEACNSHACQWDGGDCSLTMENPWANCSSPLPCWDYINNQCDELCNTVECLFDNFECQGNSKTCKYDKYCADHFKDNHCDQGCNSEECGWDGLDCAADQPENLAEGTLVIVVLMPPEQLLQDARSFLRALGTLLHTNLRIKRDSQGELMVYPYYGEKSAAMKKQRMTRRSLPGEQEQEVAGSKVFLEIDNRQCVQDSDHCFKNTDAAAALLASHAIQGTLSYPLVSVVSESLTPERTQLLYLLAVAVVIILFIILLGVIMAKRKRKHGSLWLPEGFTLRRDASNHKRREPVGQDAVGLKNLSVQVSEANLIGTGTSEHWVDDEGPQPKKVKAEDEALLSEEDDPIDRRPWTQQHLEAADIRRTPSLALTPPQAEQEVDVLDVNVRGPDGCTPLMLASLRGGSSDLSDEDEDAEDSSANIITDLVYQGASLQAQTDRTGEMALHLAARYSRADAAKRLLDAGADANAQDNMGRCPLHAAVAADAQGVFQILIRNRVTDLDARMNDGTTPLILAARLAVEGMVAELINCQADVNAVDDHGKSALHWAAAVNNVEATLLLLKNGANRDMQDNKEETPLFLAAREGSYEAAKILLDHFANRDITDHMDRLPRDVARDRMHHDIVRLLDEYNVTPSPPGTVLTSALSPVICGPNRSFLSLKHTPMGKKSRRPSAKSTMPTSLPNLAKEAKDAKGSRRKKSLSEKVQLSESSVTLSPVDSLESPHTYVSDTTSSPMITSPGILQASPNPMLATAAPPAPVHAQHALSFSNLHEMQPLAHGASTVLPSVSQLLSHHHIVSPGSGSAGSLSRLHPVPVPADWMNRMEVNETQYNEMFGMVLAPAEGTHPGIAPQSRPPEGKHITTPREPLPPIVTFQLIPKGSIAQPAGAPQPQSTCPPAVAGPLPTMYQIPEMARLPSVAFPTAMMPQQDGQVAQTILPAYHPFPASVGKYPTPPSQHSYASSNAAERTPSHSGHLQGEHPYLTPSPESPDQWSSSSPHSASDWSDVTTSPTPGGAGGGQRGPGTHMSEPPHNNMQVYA

[6] = biological target: Pro-neuregulin-1, membrane-bound isoform (Homo sapiens) (UniProt Q02297); test: small molecules binding neuregulin-1 protein – biochemical, small-molecule microarray, fluorescence 635/667, psychiatric disease protein project, primary screen (AID 1075); details: NRG1 binding, 635 nm fluorescence, higher = more signal;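 also: score combines 667 nm spot fluorescence with signal to noise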
Pro-neuregulin-1, membrane-bound isoform (Homo sapiens), sequence (Q02297 whole entry, looked up, the tested form may be a part, canonical isoform): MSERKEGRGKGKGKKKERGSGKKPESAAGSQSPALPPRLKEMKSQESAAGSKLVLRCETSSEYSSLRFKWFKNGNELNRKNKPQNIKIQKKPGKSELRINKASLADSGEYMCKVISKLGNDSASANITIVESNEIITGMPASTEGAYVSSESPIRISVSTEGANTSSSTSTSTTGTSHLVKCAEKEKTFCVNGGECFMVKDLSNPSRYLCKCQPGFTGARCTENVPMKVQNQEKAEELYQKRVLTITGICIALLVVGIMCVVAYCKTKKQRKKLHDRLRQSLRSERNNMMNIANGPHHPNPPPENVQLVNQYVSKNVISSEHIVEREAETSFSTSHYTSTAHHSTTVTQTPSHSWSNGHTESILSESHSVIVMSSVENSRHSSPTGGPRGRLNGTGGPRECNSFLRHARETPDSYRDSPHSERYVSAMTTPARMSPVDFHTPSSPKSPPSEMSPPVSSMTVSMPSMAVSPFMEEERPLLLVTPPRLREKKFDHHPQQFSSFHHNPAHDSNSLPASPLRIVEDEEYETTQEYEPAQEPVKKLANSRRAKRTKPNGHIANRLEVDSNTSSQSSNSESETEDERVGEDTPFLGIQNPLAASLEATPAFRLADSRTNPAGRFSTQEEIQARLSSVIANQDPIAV

[7] = system: Neuregulin-1 EGF-like domain; test: small molecules binding NRG1 EGF domain – biochemical, small-molecule microarray, 635 nm fluorescence, primary screen (AID 1081); details: higher = more signal;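 also: binding of the protein to compounds printed on small-molecule microarray slides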
[8] = FRG1 expression reporter modulators in myotubes – cell-based, C2C12 myotubes, firefly/Renilla luciferase, luminescence, FRG1 inhibition for FSHD, primary screen (AID 1084); details: FRG1 promoter luciferase, higher = more signal, called active from +8 up or from −8 down
[9] = small molecules captured by biotinylated probe aFST – biochemical, small-molecule microarray, fluorescence 635/667, stem cell growth factor project, primary screen (AID 1086); details: higher = more signal;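 also: score merges 667 nm fluorescence with signal-to-noise of each printed compound spot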
[10] = binders of probe aHhip on microarray, primary screen, stem cell growth factor project, biochemical, small-molecule microarray, fluorescence 635/667 (AID 1087); details: higher = more signal;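 also: score merges spot fluorescence at 667nm with spot signal to noise ratio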

| SMILES | composite z-score [1] | composite z-score [2] | composite z-score [3] | composite z-score [4] | composite z-score [5] | composite z-score [6] | composite z-score [7] | z-score [8] | composite z-score [9] | composite z-score [10] |
| --- | --- | --- | --- | --- | --- | --- | --- | --- | --- | --- |
| CCOC(=O)[C@H](Cc1ccccc1)NC(=O)CCC1CC(OC(=O)NCCc2ccc(F)cc2)CC2(CCCC(COC(=O)NCC(c3ccccc3)c3ccccc3)O2)O1 (stereo not given in full) | -0.183 | 0.0877 | -0.0785 | 0.627 | 0.823 | 0.852 | 0.919 | 2.14 (inactive) | 0.486 | 0.0053 |
| O=C1O[C@@H](c2ccccc2)[C@@H](c2ccccc2)N2[C@@H](c3ccccc3OCCO)[C@]3(C(=O)Nc4ccc(C#CCCO)cc43)[C@@H](C(=O)O)[C@H]12 | -1.32 | 0.638 | -0.189 | 0.798 | 0.438 | 1.84 | 1.36 | -1.28 (inactive) | -0.423 | -0.945 |
| COc1ccc(O[C@H]2C=C[C@@H](c3ccccc3)O[C@@H]2CON=C[C@@H](C)[C@H](OCc2ccccc2)C(C)C)cc1 | -0.397 | -0.249 | -0.168 | -0.773 | -0.936 | -0.744 | -0.921 | -1.01 (inactive) | -0.623 | -0.602 |
| CC(C)N1CC=CC23O[C@@H]4C=CCCOC(=O)C4[C@H]2C(=O)N(CCCCCCO)[C@@H]3C1=O (stereo not given in full) | 0.487 | -1.93 | -0.141 | -0.671 | -1.17 | 1.2 | 0.896 | -0.121 (inactive) | -0.357 | -0.236 |
| CC(CCC(=O)OC[C@H]1O[C@H](C#Cc2ccccc2)C=C[C@@H]1Oc1ccc(C)cc1)=NOC[C@@H](O)COCc1ccco1 | 0.348 | -2.21 | 0.0388 | -3.02 | -2.5 | -0.837 | -0.295 | -0.948 (inactive) | -1.94 | -0.389 |
| Cc1cc2c(c(=O)o1)[C@H](O)[C@H]1O[C@H]1C2=O | 0.0331 | 0.357 | -0.175 | 0.118 | 0.749 | -0.262 | 0.12 | -0.924 (inactive) | -0.0853 | -0.0994 |
| C/C=C\[C@@H](NCc1ccccc1Br)[C@@H](O)Cc1ccccc1 | 1.08 | -0.441 | -0.151 | -0.75 | -1.46 | -0.0182 | -0.537 | -0.445 (inactive) | -0.336 | -0.236 |
| Cc1ccc(S[C@]2(C(=O)NCC(F)(F)F)CC(=O)N(Cc3ccccc3Cl)[C@@H]2c2ccc(CO)cc2I)cc1 | 0.647 | -0.193 | -0.122 | 0.494 | -1.23 | 2.01 | 1.21 | -1.13 (inactive) | -0.611 | -0.284 |
| COCCNC(=O)OCC1CCCC2(CC(OC(=O)NCCc3ccc(F)cc3)CC(CCC(=O)N[C@@H](C)C(=O)OC)O2)O1 (stereo not given in full) | -0.576 | 0.37 | -0.132 | 0.632 | 1.1 | 0.511 | 0.777 | -0.0861 (inactive) | 0.347 | -0.196 |
| CC(CCN1CCc2nc(-c3ccccc3)c(-c3ccccc3)cc2C1)=NOC(C)CN1CCCCc2nc(C)c(C)cc21 (stereo not given) | -0.16 | -0.0309 | -0.0398 | 0.476 | 0.519 | 0.657 | 0.885 | 1.1 (inactive) | 0.465 | 0.115 |
| COC(=O)[C@@]1(Cc2ccc(F)cc2)[C@H]2c3cc(C(=O)N(C)C)n(Cc4ccc(OC)c(OC)c4)c3C[C@H]2CN1C(=O)c1ccccc1 | 0.257 | -0.0565 | 0.184 | 0.551 | 1.56 | 0.641 | 1.44 | 0.619 (inactive) | 0.169 | 0.402 |
| CCOC(=O)[C@H](Cc1ccccc1)NC(=O)CCC1CC(OC(=O)NCc2ccc3c(c2)OCO3)CC2(CCCC(COC(=O)NCc3ccccc3)O2)O1 (stereo not given in full) | -0.0824 | 0.204 | -0.0103 | 0.697 | 0.808 | 0.317 | 0.718 | 1.54 (inactive) | 0.393 | 0.0505 |
| COc1ccc(COC(=O)NN=C2C[C@@H](O)[C@@H](O)[C@@H]3[C@@H]4C(=O)N(c5ccc(F)cc5F)C(=O)[C@@H]4CC[C@@H]23)cc1 | 0.827 | 0.515 | -0.0342 | -0.299 | -0.392 | 0.0565 | -1.13 | -0.138 (inactive) | 0.562 | 0.168 |
| CN1C(=O)C2C=CC(C(O)c3ccc(I)cc3)N(NC(=O)OC(C)(C)C)C2C1=O (stereo not given) | 0.108 | -0.0004 | 0.111 | 0.652 | 1.68 | 1.69 | 1.38 | -3.23 (inactive) | 1.18 | -0.0994 |
| [N-]=[N+]=NCc1ccccc1[C@@H]1OC(c2ccc(OCCCO)cc2)=N[C@]1(Cc1ccccc1)C(=O)N1CCOCC1 | 0.351 | 1.51 | 0.122 | 0.875 | 1.55 | 1.68 | 1.25 | -1.42 (inactive) | 0.804 | 0.778 |
| CC(CCN1CCc2nc(-c3ccccc3)c(-c3ccccc3)cc2C1)=NOC[C@@H](C)[C@H](OCc1ccccc1)C(C)C | -0.0574 | -1.01 | -0.172 | -0.756 | -1.63 | 0.0189 | -0.0462 | 0.764 (inactive) | -0.32 | -0.206 |
| CC(CCN1CCCCc2nc(C)c(C)cc21)=NOC(C)CN1CCCc2nc(C)c(C)cc21 (stereo not given) | 0.0516 | 0.471 | 0.196 | 0.943 | 1.52 | 1.35 | 1.06 | 1.28 (inactive) | 1.24 | 0.82 |
| COC(=O)CC=C[C@@H](C)[C@H](OC)c1ccccc1Br | -0.297 | 1.46 | -0.0514 | 0.178 | 0.119 | -0.171 | -0.26 | 1.08 (inactive) | -0.155 | 0.275 |
| COc1ccc(-c2ccc3c(n2)CCCN3CC(O)CN2CCCc3nc(C)c(C)cc32)cc1 (stereo not given) | 0.683 | 1.55 | 0.126 | 0.961 | 0.63 | 0.641 | 0.732 | 3.33 (inactive) | 1.02 | 0.38 |
| COC(=O)[C@H](C)NC(=O)CCC1CC(OC(=O)NCc2ccc3c(c2)OCO3)CC2(CCCC(COC(=O)NCCOc3ccccc3)O2)O1 (stereo not given in full) | -0.426 | 0.898 | -0.122 | 0.325 | 1.06 | 0.689 | 1.04 | -0.503 (inactive) | 0.91 | -0.479 |
| COc1ccc(O[C@H]2C=C[C@@H](c3ccccc3)O[C@@H]2COC(=O)CCC(C)=NOC(C)CN2CCCCc3nc(C)c(C)cc32)cc1 (stereo not given in full) | 0.614 | -0.017 | -0.164 | -0.102 | -0.763 | -0.0663 | 0.106 | 0.766 (inactive) | -0.62 | -0.226 |
| C=COC[C@H]1CN2[C@@H](CC[C@@H](C)[C@@H]2c2ccc(Br)cc2)C(=O)O1 | -0.6 | 0.268 | -0.151 | 0.581 | 0.793 | 0.0578 | 1.12 | -0.688 (inactive) | 0.355 | 0.0373 |
| O=C(CS)NCCCCCNC(=O)[C@@H]1C[C@@H]2C(=O)N[C@@H](Cc3ccccc3)C(=O)N2[C@@H]1c1ccc(O)cc1 | 0.154 | 0.524 | -0.0766 | 0.435 | -0.138 | 0.67 | 1.36 | 1.2 (inactive) | 0.0658 | -0.0994 |
| C#CCCCON=C1C[C@@H](O)[C@@H](O)[C@@H]2[C@@H]3C(=O)N(CCC(=O)OCC)C(=O)[C@@H]3CC[C@@H]12 | 1.93 | 0.597 | -0.0505 | -0.0007 | -0.835 | 0.107 | -0.307 | 0.665 (inactive) | 0.63 | -0.12 |
| N#Cc1ccc(NN2C(C(O)c3cccc4ccccc34)C=CC3C(=O)N(c4ccccc4)C(=O)C32)cc1 (stereo not given) | -0.0622 | -0.182 | 0.158 | 0.829 | 1.65 | 1.63 | 1.21 | 0.025 (inactive) | 0.889 | 0.0695 |
| CC(C)CN1CCc2nc(-c3ccccc3)c3c(c2CC1)CO[C@@H](C)C3 | 0.0816 | 0.252 | -0.0594 | 0.309 | 0.834 | -0.117 | 0.132 | -0.867 (inactive) | 0.594 | 0.394 |
| COc1ccc(-c2nc3c(c4c2C[C@H](C)OC4)CN(CCC(C)C)CC3)cc1 | -0.256 | 0.39 | -0.123 | 0.644 | 1.04 | 0.114 | 0.917 | -0.145 (inactive) | 0.414 | -0.189 |
| COCCCNC(=O)[C@@]1(C)c2ccccc2C(=O)N(Cc2ccc(OC(F)(F)F)cc2)[C@H]1c1ccc(CO)cc1 | 0.729 | -0.255 | -0.116 | -0.0476 | -0.505 | 0.785 | 1.45 | -2.6 (inactive) | 0.153 | 0.213 |
